From PubChem BioAssay
Only some compounds are listed: those with a hit (about 9.3% of all), similar ones and a draw of the others.
SMN2 splice enh: increases expression of the SMN2 splice variant | HEK293 SMN2-luciferase splicing reporter, luminescence, 30-36 h | AID 1458 | Potency, µM (doses to about 46.1 µM), inactives show at the top dose activity change, positive = activation, most hits filed as activators | 210,000 tested, 2.8% active; note: % of control where 0% means no effect; nearly all actives have a fitted effect of over 55% in size
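HEK293 cells carry an SMN2 […]–luciferase reporter in which exon 7 inclusion puts luciferase in frame. Cells were plated 10-12 h before compound addition, then incubated 30-36 h at 37C. ONE-Glo luminescence was read; sodium butyrate at 4.5 mM final served as control.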
FLuc modulator: inhibits or activates purified firefly luciferase, miR-21 counter-screen; purified FLuc, Km substrates, luminescence inhibition; Potency, µM (doses to about 57.5 µM), for inactives: top-dose activity change, negative = inhibition, hits mostly inhibitors; 360,000 tested, 6.9% active;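 note: plate controls were vehicle for no effect and reference inhibitor for full effect; nearly all actives have a fitted effect of over 55% in size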
Target sequence (P08659 whole entry, looked up): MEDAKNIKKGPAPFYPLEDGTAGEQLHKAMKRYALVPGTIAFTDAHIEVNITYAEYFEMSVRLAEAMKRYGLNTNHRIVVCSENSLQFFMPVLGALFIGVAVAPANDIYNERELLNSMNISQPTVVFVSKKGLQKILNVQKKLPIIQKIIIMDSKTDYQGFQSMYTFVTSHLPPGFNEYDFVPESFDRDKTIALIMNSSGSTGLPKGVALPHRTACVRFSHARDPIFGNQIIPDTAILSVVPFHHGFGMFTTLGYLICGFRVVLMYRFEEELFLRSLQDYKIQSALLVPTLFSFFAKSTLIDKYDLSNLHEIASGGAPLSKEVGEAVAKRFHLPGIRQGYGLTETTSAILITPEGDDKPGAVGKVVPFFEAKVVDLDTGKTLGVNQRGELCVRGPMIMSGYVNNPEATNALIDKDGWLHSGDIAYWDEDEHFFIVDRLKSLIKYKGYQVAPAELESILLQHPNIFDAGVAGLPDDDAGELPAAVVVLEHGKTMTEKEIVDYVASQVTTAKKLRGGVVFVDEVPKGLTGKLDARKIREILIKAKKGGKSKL
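Purified P. pyralis luciferase, 10 nM final, with Km-level 10 uM D-luciferin and 10 uM ATP in 50 mM Tris acetate pH 7.5, 10 mM Mg acetate, 0.01% Tween-20, 0.05% BSA; 6-point qHTS titration about 60 µM downward; luminescence read.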
NPC1 prom act: NPC1 promoter activation. 320,000 tested, 2.4% active. Huh7 NPC1 promoter luciferase reporter, 24 h. Potency, µM (doses to about 9.22 µM), for inactives: at the highest dose activation, actives largely listed as activators; note: % of control where 0% means no effect; nearly all actives have a fitted effect of over 60% in size
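Compounds in DMSO were transferred onto Huh7 NPC1-luciferase reporter cells pre-incubated 2 h; after 24 h at 37 °C, Amplite reagent was dispensed and luminescence recorded 10 min later.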
ELG1 genotoxic: induces genotoxicity in HEK293T cells with luciferase-tagged ELG1; HEK293T ELG1-luciferase reporter, luminescence, 16 h; Potency, µM (highest dose often 46 µM), without a hit: at the highest dose activity change, positive = activation, most hits filed as activators; 330,000 tested, 1.3% active; AID 504466; note: % of control where 0% means no effect; nearly all actives have a fitted effect of over 60% in size
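Screening used a luciferase reporter fused to human ELG1 in HEK293T cells. Luminescence was read on a CCD plate imager after 16 hr exposure and 30 min ONE-Glo incubation.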
ELG1 repair inh: ELG1-dependent DNA repair inhibition; HEK293T ELG1-luciferase reporter, luminescence, 16 h; DNA damage induced by 5-fluorouridine; Potency, µM (highest dose often 46.1 µM), for the others: at the top dose activity change, negative = inhibition, hits mostly inhibitors; 330,000 tested, 2.3% active; AID 504467; note: % is set by controls: 0 for no effect and ±100 for the full control effect; nearly all actives have a fitted effect of over 55% in size
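In this reporter screen, reduction of luminescence relative to DMSO vehicle indicated activity. Compounds and 5-fluorouridine were added together to 2,000 cells per well, incubated for 16 hr at 37 °C, then developed with ONE-Glo.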
Rab9 prom act: activators of Rab9 promoter; Huh7 Rab9 promoter-luciferase reporter, luminescence, 24 h; Potency, µM (titrated, usually from 9.22 µM), for the others: top-dose activation, negative = inhibition, actives largely listed as activators; 320,000 tested, 2.8% active; AID 485297; note: % of control where 0% means no effect; nearly all actives have a fitted effect of over 60% in size
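Steps: seed 1500 Huh7 Rab9-luc cells per well, rest 2 h at 37 °C; add compound in DMSO; incubate 24 h; add luciferase reagent, 10 min ambient; read luminescence.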
An asterisk follows results filed as active; ? = inconclusive; . = not tested or not shown; [ ] = remark or other dose. Calls come from the whole dose curve; as a rule, active = well fitted curve in the direction sought with a large enough effect; inconclusive = small, poorly fitted or top-dose-only effect, or another doubt; inactive = no such curve, though single readings can be large; an effect the other way counts as inactive or inconclusive. Potency is the fitted concentration of half-maximal effect.

SMILES	SMN2 splice enh	FLuc modulator	NPC1 prom act	ELG1 genotoxic	ELG1 repair inh	Rab9 prom act
COc1ccc(Nc2nc(-c3ccccc3)nc3ccccc23)cc1	.	?	2%	-7%	21µM*	-20%
Cc1ccc2nc(-c3ccc(N)cc3)sc2c1	.	0.11µM*	0.32µM*	?	?	0.22µM*
COc1ccc(OC)c(C(=O)COC(=O)c2ccccc2O)c1	5%	12µM*	24%	15%	?	-1%
COc1ccc(-n2ncc(C(=O)NC3CC3)c2C2CCN(C(=O)OC(C)(C)C)CC2)cc1	.	-2%	-5%	-2%[9.26 µM]	4%	-4%
O=C(CSc1nnc(-c2ccccc2)o1)NC(=O)Cc1ccccc1	.	.	.	2%	?	.
C=CCN1C(=O)C(Cc2ccc(F)cc2)S/C1=N/N=C/c1cccs1 (centres undefined)	-10%	0%	2%	-1%	-22%	-2%
NNC(=O)c1ccc(COc2ccc3ccccc3c2)cc1	.	6µM*	?	1%	?	18%
Cc1ccc(C(=O)N/N=C/c2cn(Cc3ccccc3)c3ccccc23)cn1	.	12µM*	9%	-1%	6.5µM*	1%
C[C@@H]1O[C@@H](OC2C(O)C(OCCc3ccc(O)c(O)c3)OC(CO)C2OC(=O)/C=C/c2ccc(O)c(O)c2)[C@H](O)[C@H](O)[C@H]1O (some centres undefined)	.	1%	1%	-1%	10%	0%
CCn1c(NC(=O)c2ccccc2)nc2ccccc21	.	17µM*	27%	12%	?	?
Cc1nc2ccn(Cc3ccccc3)c(=O)c2cc1C(=O)N1CCN(c2ccccc2)CC1	.	3%	0%	-6%	8.2µM*	0%
NS(=O)(=O)c1ccc2nc(NC(=O)c3ccc4ncsc4c3)sc2c1	.	2.4µM*	22%	8%	15%	21%
COc1cc(NC(=O)COC(=O)/C=C/c2c(C)nn(-c3ccc(F)cc3)c2Cl)cc(OC)c1	5%[1.84 µM]	-4%	-1%	1%	?	-8%
O=C1NC(=Nc2ccccc2)S/C1=C\c1cccn1-c1ccccc1	?	11µM*	-1%	?	?	24%
CCc1c(C(=O)NNC(=S)NC2CCCCC2)csc1C	1.6µM*	-2%	17%	-3%	1%	22%
CC(=O)c1ccc(OCc2cc(C(=O)N(C)Cc3nc4c(C)cccc4[nH]3)no2)cc1	.	0%	-10%	-9%	-15%	-5%
COC(=O)c1sc(NC(=S)NC(=O)c2ccc(F)cc2)nc1C	-36%	3%	27%	10%	-12%	?
CCN(CC(=O)Nc1cc(C)nn1-c1nc(C)cc(C)n1)Cc1ccccc1	-7%	0%	-3%	-10%	18µM*	-2%
Cc1ccc(-c2csc3nc(C)n(N)c(=O)c23)o1	4%	?	?	16µM*	?	?
Cc1ccc(-c2cc(C(=O)N/N=C\c3cnn(C)c3C)c3ccccc3n2)cc1C	1%	0.67µM*	12%	?	-17%	25%
Nc1ccc(C(=O)Nc2cccc(N)c2)cc1	.	21µM*	?	17%	?	?
O=C1NC(Cc2c[nH]c3ccccc23)C(=O)N1c1ccc(F)cc1 (centres undefined)	-8%	0%	-3%	-1%	-8%	11%
CC(C)c1ccccc1N1CC(C(=O)O)CC1=O (centres undefined)	1%	5%	-1%	-1%	2%	-4%
CN=C(Nc1ccccc1)SC1CC(=O)N(c2ccc(C(=O)OC)cc2)C1=O (centres undefined)	-10%	-11%	-1%	-6%	-23%	-3%
FC(F)Oc1ccccc1/C=N/n1cnc2ccccc21	?	24µM*	1%	11%	?	25%
SMILES	SMN2 splice enh	FLuc modulator	NPC1 prom act	ELG1 genotoxic	ELG1 repair inh	Rab9 prom act
NC(=O)c1ccsc1NC(=O)C1CCCN1S(=O)(=O)c1ccc(Cl)cc1 (centres undefined)	-13%	-7%	-5%	-2%	2%	2%
CCn1cc(Br)c(C(=O)Nc2ccc(F)cc2F)n1	.	?	?	12%	?	?
CNC(=O)COc1ccc(Nc2nnc(-c3ccc(C)c(S(=O)(=O)NC(C)(C)C)c3)c3ccccc23)cc1	-33%	15µM*	.	.	.	.
Cc1cccc2c(=O)oc(-c3ccccc3Cl)nc12	.	?	-3%	-4%	-22%	0%
Cc1ccc(C)c(OCC(=O)NC2CCCCCC2)c1	.	?	12%	1%	0%	24%
Cc1cc(NCCCn2ccnc2)n2nc(C)c(-c3ccc(Cl)cc3)c2n1	.	15µM*	5%	-1%	?	0%
